Of roughly 7,900 targets only a part is listed; those with a hit were picked by preference. About 0.6% of all pairs of compound and target were hits. Unmarked numbers belong to inactive results.
What was measured:
Experiment in all cases: log2 fold change, soluble protein after heating vs DMSO (PISA); higher = thermal stabilisation; K562 cells, 10 uM, 30 min; active = over 0.2 and 3.5 SD of the protein, either way, in both replicates (recomputed)
saracatinib = compound: CN1CCN(CCOc2cc(OC3CCOCC3)c3c(Nc4c(Cl)ccc5c4OCO5)ncnc3c2)CC1 [saracatinib]
In short: (§1)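 Quantification of soluble protein used TMTpro 16plex LC-MS/MS, with channel sums equalised. Samples were the supernatant after 21,000xg for 90 min of pooled aliquots from K562 cells (2×10^6 cells/mL) treated with 10 μM compound for 30 min, heated for 3 min over 48°C-58°C, and extracted in PBS with 0.5% NP-40 at 4°C. Values, from duplicates, describe thermal stability against control samples on a log2 fold-change scale.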

sotrastaurin = compound: CN1CCN(c2nc(C3=C(c4c[nH]c5ccccc45)C(=O)NC3=O)c3ccccc3n2)CC1 [sotrastaurin]
In short: as §1

alvocidib = compound: CN1CC[C@H](c2c(O)cc(O)c3c(=O)cc(-c4ccccc4Cl)oc23)[C@H](O)C1 [alvocidib]
In short: as §1

Tubastatin A = compound: CN1CCc2c(c3ccccc3n2Cc2ccc(C(=O)NO)cc2)C1 [Tubastatin A]
In short: as §1

[1] = compound: CNC(=O)C1=CC=CC=C1NC2=NC(=NC=C2Cl)NC3=C(C=C(C=C3)N4CCOCC4)OC
In short: as §1

defactinib = compound: CNC(=O)c1ccc(Nc2ncc(C(F)(F)F)c(NCc3nccnc3N(C)S(C)(=O)=O)n2)cc1 [defactinib]
In short: as §1

rucaparib = compound: CNCc1ccc(-c2[nH]c3cc(F)cc4c3c2CCNC4=O)cc1 [rucaparib]
In short: as §1

[2] = compound: CNc1nc(-c2ccc3c(N)n[nH]c3c2)cc(N2C[C@@H](C(=O)NC3CCCCC3)CC[C@H]2C)n1
In short: as §1

encorafenib = compound: COC(=O)N[C@@H](C)CNc1nccc(-c2cn(C(C)C)nc2-c2cc(Cl)cc(NS(C)(=O)=O)c2F)n1 [encorafenib]
In short: as §1

[3] = compound: COC(=O)[C@H](CCSC)NC(=O)C1=C(C=C(C=C1)NC[C@H](CS)N)C2=CC=CC=C2
In short: as §1

[4] = compound: COC1=CC=C(C=C1)CN2C=CC3=C2C=C(C=C3)C(=O)NO
In short: as §1

filanesib = compound: CON(C)C(=O)N1N=C(c2cc(F)ccc2F)S[C@@]1(CCCN)c1ccccc1 [filanesib]
In short: as §1

zotarolimus = compound: CO[C@H]1C[C@@H]2CC[C@@H](C)[C@@](O)(O2)C(=O)C(=O)N2CCCC[C@H]2C(=O)O[C@H]([C@H](C)C[C@@H]2CC[C@H](n3cnnn3)[C@H](OC)C2)CC(=O)[C@H](C)/C=C(\C)[C@@H](O)[C@@H](OC)C(=O)[C@H](C)C[C@H](C)/C=C/C=C/C=C/1C [zotarolimus]
In short: as §1

idasanutlin = compound: COc1cc(C(=O)O)ccc1NC(=O)[C@@H]1N[C@@H](CC(C)(C)C)[C@](C#N)(c2ccc(Cl)cc2F)[C@H]1c1cccc(Cl)c1F [idasanutlin]
In short: as §1

alisertib = compound: COc1cc(Nc2ncc3c(n2)-c2ccc(Cl)cc2C(c2c(F)cccc2OC)=NC3)ccc1C(=O)O [alisertib]
In short: as §1

[5] = compound: COc1cc2nc(-c3cc(F)ccc3O)nc(N[C@@H]3CNC[C@H]3C(C)(C)O)c2cc1OC
In short: as §1

gefitinib = compound: COc1cc2ncnc(Nc3ccc(F)c(Cl)c3)c2cc1OCCCN1CCOCC1 [gefitinib]
In short: as §1

[6] = compound: COc1cccc2cc(-c3nc([C@H]4CC[C@H](C(=O)O)CC4)n4ncnc(N)c34)[nH]c12
In short: as §1

lapatinib = compound: CS(=O)(=O)CCNCc1ccc(-c2ccc3ncnc(Nc4ccc(OCc5cccc(F)c5)c(Cl)c4)c3c2)o1 [lapatinib]
In short: as §1

pictilisib = compound: CS(=O)(=O)N1CCN(Cc2cc3nc(-c4cccc5[nH]ncc45)nc(N4CCOCC4)c3s2)CC1 [pictilisib]
In short: as §1

UniProt O75674, sequence (O75674 whole entry, looked up): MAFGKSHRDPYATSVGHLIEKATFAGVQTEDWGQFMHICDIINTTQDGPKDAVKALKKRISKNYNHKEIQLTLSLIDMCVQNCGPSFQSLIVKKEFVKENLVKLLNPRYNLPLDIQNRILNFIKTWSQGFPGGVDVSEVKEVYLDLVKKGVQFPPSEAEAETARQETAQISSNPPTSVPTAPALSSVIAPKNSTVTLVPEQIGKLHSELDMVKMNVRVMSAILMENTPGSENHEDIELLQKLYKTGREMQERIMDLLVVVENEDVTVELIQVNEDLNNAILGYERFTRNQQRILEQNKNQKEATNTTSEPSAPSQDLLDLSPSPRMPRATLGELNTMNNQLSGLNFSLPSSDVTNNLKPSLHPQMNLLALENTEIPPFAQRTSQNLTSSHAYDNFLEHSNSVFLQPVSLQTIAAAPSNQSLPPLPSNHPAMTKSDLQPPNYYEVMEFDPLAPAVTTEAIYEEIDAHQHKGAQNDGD
UniProt Q8N2K1, sequence (Q8N2K1 whole entry, looked up): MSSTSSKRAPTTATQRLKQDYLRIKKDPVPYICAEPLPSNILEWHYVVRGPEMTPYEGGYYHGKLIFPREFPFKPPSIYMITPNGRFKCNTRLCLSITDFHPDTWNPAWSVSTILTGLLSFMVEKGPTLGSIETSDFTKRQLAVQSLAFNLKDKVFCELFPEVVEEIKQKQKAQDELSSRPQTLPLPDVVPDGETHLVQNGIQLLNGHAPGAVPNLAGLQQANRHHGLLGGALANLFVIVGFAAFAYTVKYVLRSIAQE
UniProt Q5BJH2, sequence (Q5BJH2 whole entry, looked up): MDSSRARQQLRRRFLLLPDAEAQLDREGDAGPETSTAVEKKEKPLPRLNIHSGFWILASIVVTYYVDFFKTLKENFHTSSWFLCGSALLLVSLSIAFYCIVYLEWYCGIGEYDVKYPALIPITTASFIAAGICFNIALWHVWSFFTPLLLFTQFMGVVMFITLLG
UniProt P51668, sequence (P51668 whole entry, looked up): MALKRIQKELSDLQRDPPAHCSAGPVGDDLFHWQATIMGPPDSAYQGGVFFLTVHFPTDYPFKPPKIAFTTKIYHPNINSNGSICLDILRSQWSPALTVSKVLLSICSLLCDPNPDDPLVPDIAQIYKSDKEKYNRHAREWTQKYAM
UniProt Q8NEZ2, sequence (Q8NEZ2 whole entry, looked up): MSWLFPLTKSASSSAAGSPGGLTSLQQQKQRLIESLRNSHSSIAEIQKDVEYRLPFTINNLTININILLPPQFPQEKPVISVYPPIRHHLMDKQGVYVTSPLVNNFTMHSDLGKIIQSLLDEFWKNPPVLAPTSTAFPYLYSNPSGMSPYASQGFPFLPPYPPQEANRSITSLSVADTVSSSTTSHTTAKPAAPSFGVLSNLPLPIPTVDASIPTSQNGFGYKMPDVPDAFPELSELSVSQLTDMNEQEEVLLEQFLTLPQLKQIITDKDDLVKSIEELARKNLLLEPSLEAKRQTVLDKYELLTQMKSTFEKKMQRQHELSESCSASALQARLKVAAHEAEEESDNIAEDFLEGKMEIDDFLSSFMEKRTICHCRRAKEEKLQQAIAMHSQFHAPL
UniProt P61960, sequence (P61960 whole entry, looked up): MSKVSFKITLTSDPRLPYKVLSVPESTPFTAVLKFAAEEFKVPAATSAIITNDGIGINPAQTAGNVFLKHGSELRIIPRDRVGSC
UniProt P36406, sequence (P36406 whole entry, looked up): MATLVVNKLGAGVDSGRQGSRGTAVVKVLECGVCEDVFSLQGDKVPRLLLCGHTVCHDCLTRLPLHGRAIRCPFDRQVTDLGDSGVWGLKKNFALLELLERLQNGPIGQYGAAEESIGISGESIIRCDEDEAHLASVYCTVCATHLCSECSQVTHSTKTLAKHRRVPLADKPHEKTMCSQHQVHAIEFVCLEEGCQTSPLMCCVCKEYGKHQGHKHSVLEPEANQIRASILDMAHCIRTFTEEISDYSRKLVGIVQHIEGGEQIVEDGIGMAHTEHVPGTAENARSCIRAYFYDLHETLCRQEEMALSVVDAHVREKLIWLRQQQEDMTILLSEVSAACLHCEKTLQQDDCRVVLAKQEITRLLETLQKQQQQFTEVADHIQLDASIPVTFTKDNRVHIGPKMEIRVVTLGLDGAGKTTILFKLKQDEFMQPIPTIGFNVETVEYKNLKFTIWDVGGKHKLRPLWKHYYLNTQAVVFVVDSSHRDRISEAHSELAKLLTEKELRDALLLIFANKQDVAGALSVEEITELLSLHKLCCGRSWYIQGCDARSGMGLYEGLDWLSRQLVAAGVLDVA
UniProt P30291, sequence (P30291 whole entry, looked up): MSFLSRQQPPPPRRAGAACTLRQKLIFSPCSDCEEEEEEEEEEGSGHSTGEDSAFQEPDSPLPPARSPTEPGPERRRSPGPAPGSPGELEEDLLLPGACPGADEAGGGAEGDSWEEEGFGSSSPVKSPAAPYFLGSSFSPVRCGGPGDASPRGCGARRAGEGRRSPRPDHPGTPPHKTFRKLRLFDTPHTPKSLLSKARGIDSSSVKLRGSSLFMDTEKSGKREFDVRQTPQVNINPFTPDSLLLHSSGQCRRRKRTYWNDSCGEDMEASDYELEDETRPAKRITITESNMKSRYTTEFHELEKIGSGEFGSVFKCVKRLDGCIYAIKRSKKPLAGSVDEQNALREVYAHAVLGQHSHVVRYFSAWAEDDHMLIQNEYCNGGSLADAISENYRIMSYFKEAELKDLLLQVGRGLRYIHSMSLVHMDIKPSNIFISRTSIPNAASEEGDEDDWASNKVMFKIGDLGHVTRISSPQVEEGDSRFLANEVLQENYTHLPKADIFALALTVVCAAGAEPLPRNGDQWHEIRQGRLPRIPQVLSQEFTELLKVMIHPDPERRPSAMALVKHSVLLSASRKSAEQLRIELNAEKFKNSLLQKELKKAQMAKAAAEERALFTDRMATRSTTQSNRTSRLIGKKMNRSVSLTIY
UniProt O95379, sequence (O95379 whole entry, looked up): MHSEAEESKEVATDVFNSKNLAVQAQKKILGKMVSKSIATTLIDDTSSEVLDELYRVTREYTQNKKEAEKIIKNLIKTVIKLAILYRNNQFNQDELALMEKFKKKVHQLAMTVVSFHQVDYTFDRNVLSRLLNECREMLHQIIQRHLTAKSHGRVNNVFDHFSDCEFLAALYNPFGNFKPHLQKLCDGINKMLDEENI
UniProt P22314, sequence (P22314 whole entry, looked up): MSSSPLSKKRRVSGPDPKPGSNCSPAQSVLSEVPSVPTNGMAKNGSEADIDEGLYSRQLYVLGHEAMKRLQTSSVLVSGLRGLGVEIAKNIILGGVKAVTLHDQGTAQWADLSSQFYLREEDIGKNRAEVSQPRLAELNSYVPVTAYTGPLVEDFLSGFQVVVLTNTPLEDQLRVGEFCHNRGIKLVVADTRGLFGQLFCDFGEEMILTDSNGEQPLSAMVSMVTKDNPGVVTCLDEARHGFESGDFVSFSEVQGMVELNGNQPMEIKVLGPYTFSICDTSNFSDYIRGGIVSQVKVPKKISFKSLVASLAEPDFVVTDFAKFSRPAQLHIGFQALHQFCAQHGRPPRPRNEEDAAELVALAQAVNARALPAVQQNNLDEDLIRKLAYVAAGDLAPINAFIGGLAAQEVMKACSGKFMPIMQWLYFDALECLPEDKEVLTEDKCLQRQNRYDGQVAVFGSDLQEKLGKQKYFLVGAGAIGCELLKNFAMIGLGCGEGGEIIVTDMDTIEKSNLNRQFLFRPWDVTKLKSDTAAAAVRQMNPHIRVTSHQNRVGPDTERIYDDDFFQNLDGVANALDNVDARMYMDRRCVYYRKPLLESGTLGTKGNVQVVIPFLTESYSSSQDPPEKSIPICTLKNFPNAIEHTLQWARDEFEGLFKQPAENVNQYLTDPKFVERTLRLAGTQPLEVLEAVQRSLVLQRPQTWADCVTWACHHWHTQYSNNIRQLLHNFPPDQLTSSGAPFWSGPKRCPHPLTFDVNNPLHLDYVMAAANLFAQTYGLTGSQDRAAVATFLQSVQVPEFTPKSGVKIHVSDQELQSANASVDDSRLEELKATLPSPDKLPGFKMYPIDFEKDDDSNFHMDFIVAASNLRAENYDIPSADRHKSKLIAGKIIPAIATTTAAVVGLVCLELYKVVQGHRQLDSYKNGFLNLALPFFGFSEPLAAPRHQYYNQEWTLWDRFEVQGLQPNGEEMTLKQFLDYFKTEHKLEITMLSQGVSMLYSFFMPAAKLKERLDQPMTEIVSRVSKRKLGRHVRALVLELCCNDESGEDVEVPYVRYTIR
UniProt Q92890, sequence (Q92890 whole entry, looked up): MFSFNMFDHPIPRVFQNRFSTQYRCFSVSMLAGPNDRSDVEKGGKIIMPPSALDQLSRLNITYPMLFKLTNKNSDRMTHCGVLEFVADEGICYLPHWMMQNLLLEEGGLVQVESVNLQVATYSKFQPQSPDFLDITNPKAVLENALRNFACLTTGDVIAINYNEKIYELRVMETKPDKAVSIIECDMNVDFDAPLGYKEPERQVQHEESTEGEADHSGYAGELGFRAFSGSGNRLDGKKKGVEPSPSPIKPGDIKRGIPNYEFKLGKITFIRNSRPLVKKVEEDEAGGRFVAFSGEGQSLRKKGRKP
UniProt Q5R3I4, sequence (Q5R3I4 whole entry, looked up): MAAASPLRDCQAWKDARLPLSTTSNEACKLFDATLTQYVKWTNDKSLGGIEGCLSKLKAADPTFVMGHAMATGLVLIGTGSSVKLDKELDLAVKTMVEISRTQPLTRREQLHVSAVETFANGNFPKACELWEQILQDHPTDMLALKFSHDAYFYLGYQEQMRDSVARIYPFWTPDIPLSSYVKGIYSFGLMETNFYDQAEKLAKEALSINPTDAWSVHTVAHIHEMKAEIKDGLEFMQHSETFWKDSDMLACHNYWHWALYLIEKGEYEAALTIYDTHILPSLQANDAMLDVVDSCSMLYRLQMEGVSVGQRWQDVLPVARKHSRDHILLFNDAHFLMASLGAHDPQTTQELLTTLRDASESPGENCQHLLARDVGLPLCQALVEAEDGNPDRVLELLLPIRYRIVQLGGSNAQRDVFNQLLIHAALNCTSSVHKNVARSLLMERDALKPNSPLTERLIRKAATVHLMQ

Row | Target | log2 fold change (saracatinib) | log2 fold change (sotrastaurin) | log2 fold change (alvocidib) | log2 fold change (Tubastatin A) | log2 fold change [1] | log2 fold change (defactinib) | log2 fold change (rucaparib) | log2 fold change [2] | log2 fold change (encorafenib) | log2 fold change [3] | log2 fold change [4] | log2 fold change (filanesib) | log2 fold change (zotarolimus) | log2 fold change (idasanutlin) | log2 fold change (alisertib) | log2 fold change [5] | log2 fold change (gefitinib) | log2 fold change [6] | log2 fold change (lapatinib) | log2 fold change (pictilisib)
1 | TOM1L1 (UniProt O75674) | -0.003 | 0.019 | -0.046 | -0.066 | -0.043 | -0.042 | -0.02 | -0.026 | -0.042 | -0.041 | -0.006 | 0.06 | 0.008 | -0.142 | -0.073 | 0.061 | 0.056 | -0.051 | -0.007 | -0.076
2 | TSPAN13 (UniProt O95857) | -0.055 | 0.044 | -0.305 | -0.11 | 0.054 | -0.104 | – | -0.029 | – | -0.291 | – | -0.041 | 0.022 | – | -0.164 | -0.013 | 0.047 | -0.064 | -0.053 | 0.053
3 | UFM1 isoform 2 (UniProt P61960) | 0 | 0.044 | -0.037 | -0.158 | 0.022 | -0.065 | -0.114 | -0.024 | 0.01 | -0.082 | – | -0.12 | -0.048 | 0 | -0.067 | -0.085 | 0.027 | 0.008 | -0.052 | -0.062
4 | TXN2 (UniProt Q99757) | 0.004 | 0.04 | -0.058 | 0.004 | 0.17 | 0.031 | -0.003 | -0.034 | 0.001 | 0.068 | 0.039 | 0.015 | 0.211 | 0.108 | -0.19 | -0.015 | 0.042 | -0.023 | -0.078 | -0.186
5 | TPM2 (UniProt P07951) | 0.177 | -0.033 | -0.078 | -0.012 | 0.004 | 0.042 | -0.027 | -0.026 | -0.006 | 0.102 | 0.503 (active) | -0.024 | 0.013 | -0.026 | -0.058 | -0.055 | -0.003 | -0.14 | 0.166 | -0.181
6 | TRIM5 (UniProt Q9C035) | -0.429 | 0.103 | -0.048 | -0.102 | -0.093 | -0.108 | – | -0.017 | – | 0.019 | – | 0.121 | -0.066 | -0.086 | – | – | – | – | – | –
7 | TRIM23 (UniProt P36406) | 0.033 | 0.075 | -0.034 | 0.032 | -0.049 | -0.004 | 0.057 | 0.035 | 0.012 | -0.039 | 0.019 | -0.031 | 0.036 | – | -0.078 | – | 0.012 | 0.039 | – | 0.204
8 | TUT4 (UniProt Q5TAX3) | -0.089 | 0.003 | 0.112 | 0.073 | -0.075 | -0.095 | -0.001 | -0.008 | -0.144 | 0.082 | -0.265 | 0.092 | -0.237 | – | -0.02 | 0.158 | 0.051 | -0.025 | 0.021 | 0.009
9 | VPS37A (UniProt Q8NEZ2) | -0.043 | -0.087 | 0.015 | 0.002 | 0.07 | -0.164 | – | 0.065 | – | 0.138 | -0.046 | -0.011 | 0.107 | 0.002 | -0.054 | 0.001 | 0.05 | 0.024 | -0.035 | 0.058
10 | WEE1 (UniProt P30291) | 0.068 | 0.007 | 0.084 | 0.117 | 0.075 | -0.029 | – | -0.052 | – | 0.082 | -0.157 | 0.217 | -0.068 | 0.356 | -0.322 | 0.039 | -0.083 | -0.615 | 0.125 | -0.095
11 | UFD1 isoform 1 (UniProt Q92890) | 0.008 | 0.005 | -0.021 | 0.027 | -0.022 | -0.013 | -0.02 | -0.054 | -0.004 | 0 | 0.225 (active) | -0.033 | -0.028 | -0.043 | -0.023 | -0.052 | -0.001 | 0.033 | 0.018 | -0.037
12 | TMEM128 (UniProt Q5BJH2) | 0.083 | 0.01 | -0.082 | -0.011 | -0.023 | -0.045 | 0.019 | -0.062 | -0.006 | -0.006 | -0.065 | 0.152 | -0.181 | 0.035 | – | 0.025 | 0.076 | – | -0.068 | –
13 | UBE2J2 isoform 3 (UniProt Q8N2K1) | 0.07 | 0.044 | -0.226 | 0.091 | -0.114 | -0.061 | 0.081 | 0.055 | 0.014 | -0.053 | – | 0.146 | -0.031 | 0.092 | – | 0.134 | – | – | -0.07 | -0.145
14 | TNFAIP8 isoform 4 (UniProt O95379) | 0.009 | -0.125 | -0.072 | 0.083 | -0.046 | -0.033 | -0.04 | -0.064 | -0.016 | -0.015 | 0.027 | -0.015 | 0.085 | -0.055 | -0.01 | 0.046 | 0.028 | 0.041 | 0.065 | -0.027
15 | UBE2D1 (UniProt P51668) | 0.03 | 0.056 | -0.055 | -0.058 | -0.035 | -0.016 | 0.006 | -0.105 | 0.01 | -0.047 | – | -0.003 | -0.006 | -0.083 | 0.094 | 0.137 | -0.012 | 0.002 | -0.063 | 0.021
16 | UBA1 (UniProt P22314) | -0.048 | -0.17 | -0.127 | -0.052 | 0.015 | -0.058 | -0.019 | 0.055 | 0.149 | -0.057 | 0.029 | -0.077 | -0.021 | -0.014 | 0.05 | 0.047 | 0.05 | -0.053 | -0.06 | -0.019
17 | TTC38 (UniProt Q5R3I4) | -0.045 | 0.086 | -0.132 | 0.578 (active) | -0.062 | -0.262 | 0.435 | 0.293 | -0.02 | -0.011 | -0.067 | -0.023 | 0.034 | -0.093 | 0.065 | 0.081 | 0.013 | -0.003 | -0.054 | -0.041

Source: the supplement of paper PMC10849652
